Consider 36 compounds from PubChem BioAssay (EPA / NIEHS).

Each structure is given as a SMILES string. Results filed as inconclusive are left out. Some structures have more than one record in an assay (separate samples or runs), and their calls can disagree. Activity calls are given as the source filed them. How the source made its calls, unless noted: active means hit-call score of the fitted dose curve at least 0.9, where 1 is the maximum; inconclusive means response in the unintended direction; inactive means score below 0.9.

Assay [1] has as its system Sodium/Iodide Symporter (NIS), SLC5A5 (gene 6528). The assay is described as follows: CPHEA_Stoker_NIS_Inhibition_RAIU: CPHEA's Radioactive Iodide Uptake (RAIU) Assay for Sodium/Iodide Symporter (NIS) Inhibition, Stoker and Laws Labs (AID 2283841). Put shortly:
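Iodide uptake through human NIS is measured in an engineered HEK293T line. Cells take up 125I (329pM final) for 2 hours at room temperature alongside chemicals at 0.001–100uM. Retained radioactivity is counted, and the signal is expressed against DMSO controls.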

Assay [2] can be described thus: CPHEA_Stoker_NIS_Cytotoxicity: Cytotoxicity Assessment for CPHEA's Radioactive Iodide Uptake (RAIU) Assay for Sodium/Iodide Symporter (NIS) Inhibition, Stoker and Laws Labs (AID 2283897).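 On AC50: active means loss of ATP signal versus DMSO meaning cytotoxicity.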 The essentials: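 ATP luminescence (Cell Titer Glo) measured viability, with loss of signal normalized to DMSO controls. Cells: hNIS-HEK293T-EPA, seeded 40 hours prior. Dosing: 0.001–100uM, 2 hours, room temperature, uptake buffer pH 7.4.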

Assay [3] concerns the target zebrafish Thyroid Hormone Receptor beta (TRb), thrb (gene 30607) (UniProt Q9PVE4). As to the kind of experiment: ATG_zfTRb_XSP2: Attagene TRANS-FACTORIAL Multi-Species (XSP1) HepG2 Assay for zebrafish Thyroid Hormone Receptor beta (TRb) (AID 2283836).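 On AC50: potency for induction of reporter signal above DMSO so agonist direction.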 Put shortly: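 Fluorescence of labelled reporter cDNA fragments, separated by capillary electrophoresis, gives mRNA induction from exogenous NR-Gal4 chimeras in transiently transfected HepG2 cells after 24 h dosing; 3 nM 6-alpha-fluorotestosterone and 1.5 nM norgestrel included in the run.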

Assay [4] addresses frog Thyroid hormone Receptor alpha (TRa), thra-a (gene 397942) (UniProt P15204). As to the kind of experiment: ATG_frTRa_XSP2: Attagene TRANS-FACTORIAL Multi-Species (XSP2) HepG2 Assay for frog Thyroid hormone Receptor alpha (TRa) (AID 2283839).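 On AC50: AC50 reflects induction of frog TRa-driven reporter mRNA above DMSO baseline.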 Put shortly: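 Reporter transcripts were measured by RT-PCR with capillary electrophoresis after 24 h dosing of HepG2 carrying transiently transfected multi-reporter units, including a chimeric frog TRa-GAL4 construct. Activity was taken as increase over DMSO vehicle.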

Assay [5] concerns the target human Thyroid hormone Receptor beta (TRb), THRB (gene 7068) (UniProt P10828). As to the kind of experiment: ATG_hTRb_XSP2: Attagene TRANS-FACTORIAL Multi-Species (XSP2) HepG2 Assay for human Thyroid hormone Receptor beta (TRb) (AID 2283840).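 Further: actives raise reporter mRNA so potency reflects agonist-like gain of signal.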 The essentials: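 Activity of exogenous human TRb–Gal4 fusion measured by reporter mRNA from RT-PCR and capillary electrophoresis, 24 h after dosing transfected HepG2. 6-alpha-fluorotestosterone (3 nM) and norgestrel (1.5 nM) present. Gain-of-signal fit relative to DMSO.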

Assay [6] can be described thus: ATG_XTT_Cytotoxicity_XSP2: Cytotoxicity Assessment in the Attagene TRANS-FACTORIAL Multi-Species (XSP2) HepG2 Assay (AID 2283837). The essentials:
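HepG2 cells, transiently transfected with multiple reporter constructs, exposed to chemical for 24 h. Cell number assessed with XTT fluorescence read-out; loss of signal fitted relative to DMSO.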

For assay [7], the target named is human Thyroid hormone Receptor alpha (TRa), THRA (gene 7067) (UniProt P10827). The assay is described as follows: ATG_hTRa_XSP2: Attagene TRANS-FACTORIAL Multi-Species (XSP2) HepG2 Assay for human Thyroid hormone Receptor alpha (TRa) (AID 2283838). The essentials:
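HepG2 cells transiently transfected with multiplexed GAL4-UAS reporter units and exogenous NR-GAL4 chimeras; 24 h chemical exposure with 3 nM 6-alpha-fluorotestosterone and 1.5 nM norgestrel present. Reporter mRNA measured by RT-PCR, FAM labelling, HpaI digestion, capillary electrophoresis; gain-of-signal versus DMSO.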

Assay [8] can be described thus: CEETOX_H295R_11DCORT_noMTC: CeeTox H295R High-throughput Steroidogenesis Assay for 11-Deoxycortisol (11DCORT), maximum tolerated concentration (MTC) filtered results only (AID 2283911; active means hit-call score of the fitted dose curve at least 0.9, where 1 is the maximum; inactive means score below 0.9). As to conditions: actives raise or lower the signal. Put shortly: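 Values carry no filtering for maximum tolerated concentration: medium from forskolin-primed (10 uM, 48 h) H295R cells after 48 h chemical exposure (0.1% DMSO) was MTBE-extracted, and 11-deoxycortisol quantified by reverse-phase HPLC-MS/MS. Fitting was bidirectional against DMSO.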

Assay [9] in a line: CEETOX_H295R_OHPREG_noMTC: CeeTox H295R High-throughput Steroidogenesis Assay for OH-Pregnenolone (OHPREG), maximum tolerated concentration (MTC) filtered results only (AID 2283912; active means hit-call score of the fitted dose curve at least 0.9, where 1 is the maximum; inactive means score below 0.9). Conditions: actives raise or lower the signal. Put shortly:
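H295R cells prestimulated 48 h with 10 uM forskolin, then exposed 48 h to compound (0.1% DMSO). 17alpha-hydroxypregnenolone in medium measured by MTBE extraction and HPLC-MS/MS; bidirectional fit vs DMSO, concentrations not MTT/MTC-filtered.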

Assay [10] is described as follows: CEETOX_H295R_OHPROG_noMTC: CeeTox H295R High-throughput Steroidogenesis Assay for OH-Progesterone (OHPROG), maximum tolerated concentration (MTC) filtered results only (AID 2283914; active means hit-call score of the fitted dose curve at least 0.9, where 1 is the maximum; inactive means score below 0.9). As to conditions: actives raise or lower the signal. The essentials:
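H295R cells prestimulated 48 h with 10 uM forskolin, then exposed 48 h to chemical (0.1% DMSO final). 17alpha-hydroxyprogesterone in medium quantified by HPLC-MS/MS after MTBE extraction; bidirectional fitting versus DMSO, concentrations not MTC-filtered.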

Sequence of human Thyroid hormone Receptor beta (TRb), THRB (gene 7068) (P10828 whole entry, looked up, the tested form may be a part): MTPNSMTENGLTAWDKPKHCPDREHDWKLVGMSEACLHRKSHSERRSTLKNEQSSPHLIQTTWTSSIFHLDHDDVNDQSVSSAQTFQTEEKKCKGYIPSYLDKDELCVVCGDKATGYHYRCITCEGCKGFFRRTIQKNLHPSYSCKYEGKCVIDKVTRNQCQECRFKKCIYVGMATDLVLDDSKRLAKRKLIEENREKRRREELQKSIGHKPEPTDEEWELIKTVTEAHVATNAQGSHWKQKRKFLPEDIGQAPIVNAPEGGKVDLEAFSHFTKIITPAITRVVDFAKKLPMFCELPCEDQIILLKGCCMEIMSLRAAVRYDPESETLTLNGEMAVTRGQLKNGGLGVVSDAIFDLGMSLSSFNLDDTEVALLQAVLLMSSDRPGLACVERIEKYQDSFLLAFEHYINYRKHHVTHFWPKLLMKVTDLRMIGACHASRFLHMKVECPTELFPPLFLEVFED
Sequence of zebrafish Thyroid Hormone Receptor beta (TRb), thrb (gene 30607) (Q9PVE4 whole entry, looked up, the tested form may be a part): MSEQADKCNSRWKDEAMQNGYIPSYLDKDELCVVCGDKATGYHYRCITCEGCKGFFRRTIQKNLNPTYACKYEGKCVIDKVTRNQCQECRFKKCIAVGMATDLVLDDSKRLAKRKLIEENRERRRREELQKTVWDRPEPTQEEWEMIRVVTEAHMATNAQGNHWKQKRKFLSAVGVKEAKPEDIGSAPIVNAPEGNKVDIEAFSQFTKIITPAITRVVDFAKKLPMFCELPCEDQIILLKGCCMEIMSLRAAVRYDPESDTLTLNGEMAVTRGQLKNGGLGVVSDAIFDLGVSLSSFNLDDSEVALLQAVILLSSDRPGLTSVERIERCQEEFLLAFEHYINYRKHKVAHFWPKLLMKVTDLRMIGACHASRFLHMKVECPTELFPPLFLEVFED
Sequence of human Thyroid hormone Receptor alpha (TRa), THRA (gene 7067) (P10827 whole entry, looked up, the tested form may be a part): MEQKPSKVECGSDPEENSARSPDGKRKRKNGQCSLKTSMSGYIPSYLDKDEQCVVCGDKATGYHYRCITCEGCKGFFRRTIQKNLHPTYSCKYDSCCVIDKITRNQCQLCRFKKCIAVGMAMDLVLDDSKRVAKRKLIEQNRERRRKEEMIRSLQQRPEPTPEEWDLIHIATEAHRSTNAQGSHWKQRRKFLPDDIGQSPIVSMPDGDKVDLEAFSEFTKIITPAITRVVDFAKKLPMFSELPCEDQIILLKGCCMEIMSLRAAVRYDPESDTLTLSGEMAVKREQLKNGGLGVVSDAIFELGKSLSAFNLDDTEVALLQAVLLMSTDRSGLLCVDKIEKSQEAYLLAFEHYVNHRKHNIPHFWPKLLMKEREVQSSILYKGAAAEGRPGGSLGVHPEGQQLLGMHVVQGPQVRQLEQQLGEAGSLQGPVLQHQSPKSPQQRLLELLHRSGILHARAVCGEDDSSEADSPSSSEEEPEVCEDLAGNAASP
Sequence of frog Thyroid hormone Receptor alpha (TRa), thra-a (gene 397942) (P15204 whole entry, looked up, the tested form may be a part): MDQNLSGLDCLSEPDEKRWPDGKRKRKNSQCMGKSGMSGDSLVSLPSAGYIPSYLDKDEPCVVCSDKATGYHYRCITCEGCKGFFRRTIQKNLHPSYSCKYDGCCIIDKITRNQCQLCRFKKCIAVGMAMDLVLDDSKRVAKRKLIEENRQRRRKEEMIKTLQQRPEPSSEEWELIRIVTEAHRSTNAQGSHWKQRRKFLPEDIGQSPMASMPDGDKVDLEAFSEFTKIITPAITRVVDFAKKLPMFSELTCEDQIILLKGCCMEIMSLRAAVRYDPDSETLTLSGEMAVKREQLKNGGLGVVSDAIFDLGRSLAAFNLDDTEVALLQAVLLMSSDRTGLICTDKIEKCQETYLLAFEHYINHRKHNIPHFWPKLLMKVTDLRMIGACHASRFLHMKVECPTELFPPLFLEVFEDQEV

For the compound `CCCCCCCCC=CCCCCCCCC1=NCCN1CCO`, the result in [1] and in [2] was inactive.

The term AC50 denotes the midpoint of the concentration-response curve, whichever way the signal moves. Turning to `CCCCC(CC)COC(=O)c1ccc(O)cc1` (stereo not drawn), the result in [3], in assay [4] and in [5] was inactive. Also, the values for the AC50 in assay [1] and in assay [2] were 10.4 µM (active) and 83.9 µM (active), respectively.

Turning to `Oc1ccc2cc(SSc3ccc4cc(O)ccc4c3)ccc2c1`, the AC50 is 154 µM (active) in assay [3], 132 µM (active) in [7], 160 µM (active) in assay [4] and 100 µM (active) in [5]. In addition, the outcome in assay [3], in assay [6], in assay [7], in assay [4] and in assay [5] was inactive.

As to `C=C(C)C(=O)OCCOC1CC2CC1C1C=CCC21` (stereo not drawn), the outcome in assay [1] and in [2] was inactive.

With `CCc1cc(Cc2cc(CC)cc(C(C)(C)C)c2O)c(O)c(C(C)(C)C)c1`, the result in assay [1] was inactive.

Regarding `CCc1cc(C(C)(C)C)c(O)c(C(C)(C)C)c1`, the outcome in assay [1] and in assay [2] was inactive.

Consider `O=[N+]([O-])c1ccc(O)cc1C(F)(F)F`, for which the result in [1] and in [2] was inactive.

As for `O=C(c1ccccc1)C(O)c1ccccc1` (stereo not drawn), the outcome in [1] and in [2] was inactive.

On to `CCCCCCCCCCCCN1CCCCCC1=O`, for which the outcome in [1] and in assay [2] was inactive.

As to `OCc1cccc(Oc2ccccc2)c1`, the result in assay [3], in assay [6], in assay [7], in assay [4] and in [5] was inactive.

For `CC=Cc1ccc(OC)c(OC)c1`, the compound was called inactive in assay [8], in assay [9] and in assay [10].

Regarding `COc1ccc(OC)c(N=Nc2c(O)ccc3ccccc23)c1`, the call in assay [8], in assay [9] and in [10] was inactive.

Regarding `CCOc1ccc(N=Nc2ccc(C=Cc3ccc(N=Nc4ccc(OCC)cc4)cc3S(=O)(=O)O)c(S(=O)(=O)O)c2)cc1`, the outcome in assay [1] and in assay [2] was inactive.

As for `Cc1cc(=O)oc2cc(N(C)C)ccc12`, the result in [3], in assay [6], in assay [7], in assay [4] and in [5] was inactive.

`C=C1CC[C@H](O)C/C1=C/C=C1\CCC[C@]2(C)[C@@H]([C@H](C)/C=C/[C@H](C)C(C)C)CC[C@@H]12`: the outcome in [1] and in assay [2] was inactive.

As to `O=C(Nc1ccc2c(O)c(N=Nc3ccc(N=Nc4ccc(S(=O)(=O)O)cc4)cc3)c(S(=O)(=O)O)cc2c1)c1ccccc1`, the call in assay [9] and in [10] was inactive.

Regarding `BrCc1cccc(Oc2ccccc2)c1`, the call in assay [3], in [7], in [4], in assay [5], in assay [1] and in assay [2] was inactive.

Turning to `c1ccc(Oc2ccccc2)cc1`, the outcome in assay [1] and in [2] was inactive.

On to `C=C[Si]1(C)O[Si](C)(C=C)O[Si](C)(C=C)O[Si](C)(C=C)O1` (stereo not drawn), for which the outcome in assay [8] and in assay [9] was inactive. In addition, in [10], the AC50 is 87.1 µM (active).

Turning to `CC(CN=Cc1ccccc1O)N=Cc1ccccc1O` (stereo not drawn), the result in [1] and in assay [2] was inactive.

Regarding `[O-]n1ccccc1=S.[O-]n1ccccc1=S.[Zn+2]`, in assay [1], the AC50 was 18.1 µM (active). Also, the result in [2] was inactive.

With `C[C@H]1O[C@@H](O[C@H]2[C@@H](O)C[C@H](O[C@H]3[C@@H](O)C[C@H](O[C@H]4CC[C@@]5(C)[C@H](CC[C@@H]6[C@@H]5C[C@@H](O)[C@]5(C)[C@@H](C7=CC(=O)OC7)CC[C@]65O)C4)O[C@@H]3C)O[C@@H]2C)C[C@H](O)[C@@H]1O`, in assay [1], the AC50 was 1.12 µM (active). In assay [2], the result was inactive.

Turning to `CCCCCCCCc1ccc(S(=O)(=O)O)cc1`, the result in assay [1] and in [2] was inactive.

Consider `CCCCCCCCCCCCCCN(CCO)CCO`, for which the outcome in assay [1] and in assay [2] was inactive.

As for `Cc1ccc(S(=O)(=O)Oc2ccc(N=Nc3ccc(-c4ccc(N=Nc5c(O)ccc6cc(S(=O)(=O)O)cc(S(=O)(=O)O)c56)c(C)c4)cc3C)cc2)cc1`, the outcome in assay [1] was inactive. The AC50 in assay [2] was 13 µM (active).

As for `O=CCc1ccccc1`, in [2], the outcome was inactive.

With `CCCCCCCCSCCO`, the result in [1] and in [2] was inactive.

As to `CCOC(=O)[C@@H](C)Oc1ccc(Oc2nc3ccc(Cl)cc3o2)cc1`, the outcome in [1] and in [2] was inactive.

Turning to `CCCCCCC(=O)c1ccccc1`, the outcome in [1] and in [2] was inactive.

Turning to `OC[C@H]1O[C@@H]2O[C@H]3[C@H](O)[C@@H](O)[C@@H](O[C@H]4[C@H](O)[C@@H](O)[C@@H](O[C@H]5[C@H](O)[C@@H](O)[C@@H](O[C@H]6[C@H](O)[C@@H](O)[C@@H](O[C@H]7[C@H](O)[C@@H](O)[C@@H](O[C@H]8[C@H](O)[C@@H](O)[C@@H](O[C@H]9[C@H](O)[C@@H](O)[C@@H](O[C@H]1[C@H](O)[C@H]2O)O[C@@H]9CO)O[C@@H]8CO)O[C@@H]7CO)O[C@@H]6CO)O[C@@H]5CO)O[C@@H]4CO)O[C@@H]3CO`, the result in assay [1] and in [2] was inactive.

Turning to `O=c1c(O)c(-c2ccc(O)cc2)oc2cc(O)cc(O)c12`, the compound was called inactive in assay [3], in assay [6], in [7], in assay [4], in assay [5] and in assay [1]. Further, in [2], the result was inactive.

In the case of `CCCCCC(C=O)=Cc1ccccc1`, the outcome in assay [1] and in assay [2] was inactive.

With `COc1ccc(N=Nc2cc(C)c(N=Nc3ccc(S(=O)(=O)O)cc3)cc2OC)cc1`, the result in assay [1] and in assay [2] was inactive.

Regarding `Clc1ccc(C(c2ccccc2Cl)C(Cl)Cl)cc1` (stereo not drawn), the outcome in [3], in [7], in assay [4], in assay [5], in [1] and in [2] was inactive. For the same compound, in assay [6], the AC50 is 100 µM (active).

Turning to `O=C(CC(=O)c1ccccc1)c1ccccc1`, the outcome in [1] and in assay [2] was inactive.

For the compound `OCC#CCO`, the result in assay [1] and in assay [2] was inactive.
